Among the data in PubChem BioAssay (NCI) are growth values, retold here.

About 83,000 compounds went through this panel and 20% of them were active in at least one assay; those are over-represented in the sample as a whole.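 Method: cells in 96-well plates; compound added at one concentration; 48 h incubation; percent growth measured; values under 10 scored active.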 Unmarked numbers belong to inactive results. Calls of active or inactive are those of the source.

Common to all, as to test: NCI-60 one-dose screen, 48 h (100 = growth as untreated, 0 = no growth, -100 = all killed)
What all share (settings): 10 µM unless noted

In assay [1] the test system is T-47D breast.
The subject of assay [2] is BT-549 breast.
For assay [3], the system named is MDA-MB-435 melanoma.
The test system of assay [4] is SW-620 colon.
For assay [5], the system named is MCF7 breast.
In assay [6] the test system is HCT-116 colon.
Assay [7] deals with HCC-2998 colon.
Assay [8] deals with KM12 colon.

`COc1cc(NS(=O)(=O)c2ccc(N)cc2)ncn1`: the growth is 103% in assay [1]; 107% in assay [2]; 99.8% in assay [3]; 108% in assay [4]; 94.7% in assay [5]; 103% in assay [6]. Also, the values for the growth in assay [7] and in assay [8] were 109% and 104%, respectively.
Consider `COc1ccc(-c2nnc(SCC(=O)N3CCN(c4cc5c(cc4F)c(=O)c(C(=O)O)cn5C4CC4)CC3)o2)cc1OC`, for which the growth was 70.7% in assay [1]; 69.1% in assay [2]; 100% in assay [3]; 96.2% in assay [4]; 83.6% in assay [5]; 55.3% in assay [6]. The growth in assay [7] is 108%; in assay [8] it was 99.4%.
As to `NS(=O)(=O)c1ccc(-n2nc(-c3ccc(Cl)cc3)ccc2=O)cc1`, the growth is 95.2% in assay [1]; 92.9% in assay [2]; 43.5% in assay [3]; 93.1% in assay [4]; 86.2% in assay [5]; 99.6% in assay [6]. Also, the growth in assay [7] was 102%; in assay [8], 69.7%.
`COc1cc(C(=O)C[n+]2ccccc2)ccc1OC(C)=O`: the growth in assay [1] is 103%; in assay [2], 94.5%; in assay [3] it was 99.8%; in assay [4], 96.9%; in assay [5], 95.6%; in assay [6] it was 87.6%. In addition, the figures for the growth in assay [7] and in assay [8] were 105% and 102%, respectively.
As to `O=c1[nH]ccc2nc(N3CCC(O)CC3)nc(Nc3cccc(C(F)(F)F)c3)c12`, the growth in assay [1] is 61.6%; in assay [2], 16.5%; in assay [3] it was 7.33% (active); in assay [4], 48.9%; in assay [5], 22.4%; in assay [6], 42%. Moreover, the growth was 83.8% in assay [7] and 23% in assay [8].
Consider `CCn1c(SC)nnc1-c1cc2c([nH]c3ccccc32)c(-c2cccc(O)c2)n1`, for which the growth is 10.8% in assay [1]; 29.4% in assay [2]; -32.4% (active) in assay [3]; 33.1% in assay [4]; 13.8% in assay [5]; 13.2% in assay [6]. Further, the growth in assay [7] is 41.5%; in assay [8], 11.5%.
With `COc1cccc(C2CC(c3cc(OC)c(OC)c(OC)c3)=NN2)c1` (configuration not stated), the growth in assay [1] was 78.7%; in assay [2] it was 93.6%; in assay [3] it was 11.9%; in assay [4], 51.7%; in assay [5], 51.5%; in assay [6], 66.5%. Also, the results for the growth in assay [7] and in assay [8] were 83.2% and 54.7%, respectively.
Take `O=C(NCCNc1nccc(-c2c(-c3cccc(O)c3)nc3sccn23)n1)Nc1cccc(C(F)(F)F)c1`: the growth in assay [1] was 63.8%; in assay [2], 41.1%; in assay [3] it was -3.01% (active); in assay [4] it was 30.3%; in assay [5], 55.6%; in assay [6] it was 56.8%. Also, the growth in assay [7] was 23%; in assay [8] it was 14%.
For the molecule `CS(=O)(=O)OCC(COS(C)(=O)=O)C(c1ccccc1)c1ccccc1`, the growth in assay [1] was 100%; in assay [2], 97.3%; in assay [3], 105%; in assay [4] it was 99.3%; in assay [5], 101%; in assay [6], 95.9%. The growth in assay [7] is 109%; in assay [8], 104%.
As to `CN1CCN(CC(=O)N(C)c2ccc(N=C(c3ccccc3)c3c(O)[nH]c4ccc(C#N)cc34)cc2)CC1`, the growth in assay [1] is 69.4%; in assay [2] it was 15.1%; in assay [3] it was 23.9%; in assay [4], 16.5%; in assay [5] it was 12.7%; in assay [6] it was 9.41% (active). Further, the figures for the growth in assay [7] and in assay [8] were 39.8% and 9.43% (active), respectively.
`CCN1CCN(Cc2ccc(NC(=O)Nc3cccc(-n4ccc5c(NC(=O)c6ccccc6)nccc54)c3)cc2C(F)(F)F)CC1`: the growth in assay [1] is 74.7%; in assay [2], 89.5%; in assay [3], 9.58% (active); in assay [4] it was 86.6%; in assay [5], 31.4%; in assay [6] it was 75.8%. Besides, the growth was 102% in assay [7] and 53.1% in assay [8].
Regarding `CC(C)(CCN=C(N)Nc1ccccn1)c1ccc(C(F)(F)F)cc1`, the growth in assay [1] is -29.7% (active); in assay [2] it was 32.2%; in assay [3] it was 18.7%; in assay [4], -11.2% (active); in assay [5], -11.2% (active); in assay [6] it was -45% (active). Moreover, the growth in assay [7] was -25.1% (active); in assay [8], 13.5%.
As to `O=C(NCCNc1nccc(-c2c(-c3cccc(O)c3)nc3sccn23)n1)c1cc(N2CCOCC2)cc(C(F)(F)F)c1`, the growth was 77.7% in assay [1]; 84.8% in assay [2]; 34.7% in assay [3]; 126% in assay [4]; 85.4% in assay [5]; 78.8% in assay [6]. Moreover, the results for the growth in assay [7] and in assay [8] were 109% and 97.3%, respectively.
In the case of `c1ccc([Se]CCCN2CCN(CCC[Se]c3ccccc3)CC2)cc1`, the growth in assay [1] was 111%; in assay [2] it was 125%; in assay [3], -44.2% (active); in assay [4], 101%; in assay [5] it was 110%; in assay [6] it was 74.5%. Besides, the growth in assay [7] was 115%; in assay [8], 109%.
On to `Cc1ccc[n+](CC(=O)c2cccc3ccccc23)c1`, for which the growth in assay [1] was 91.9%; in assay [2] it was 93.8%; in assay [3], 102%; in assay [4] it was 106%; in assay [5], 98.6%; in assay [6] it was 99.6%. The figures for the growth in assay [7] and in assay [8] were 104% and 103%, respectively.
Regarding `Nc1ncnc2c1c(-c1ccc(Oc3ccccc3)cc1)nn2C[C@H]1SSC[C@H]1O`, the growth was -20.6% (active) in assay [1]; 38.9% in assay [2]; -74.6% (active) in assay [3]; 69.2% in assay [4]; -53.9% (active) in assay [5]; -69.3% (active) in assay [6]. Also, the growth in assay [7] was 11.2%; in assay [8], 9.93% (active).
As for `C[C@@H]1CC2C3C[C@H](F)C4=CC(=O)C=C[C@]4(C)[C@@]3(F)[C@@H](O)C[C@]2(C)[C@@]1(O)C(=O)CO` (some centres not stated), the growth in assay [1] is 100%; in assay [2] it was 81.2%; in assay [3], 93.3%; in assay [4], 105%; in assay [5], 93.9%; in assay [6], 101%. The results for the growth in assay [7] and in assay [8] were 98.8% and 97.4%, respectively.
In the case of `O=C(c1cc(-c2ccc(Cl)cc2)nc2ccccc12)N1N=C(c2ccccc2)CC1c1cc(-c2ccccc2)nn1-c1ccccc1` (configuration not stated), the growth in assay [1] is 75.5%; in assay [2], 84.9%; in assay [3], 83.4%; in assay [4] it was 80.6%; in assay [5] it was 76.3%; in assay [6], 68.1%. Also, the growth was 89.5% in assay [7] and 68.6% in assay [8].
As to `Nc1ncc(-c2ccc3ncnc(Nc4cncc(Cl)c4)c3c2)cn1`, the growth is -7.28% (active) in assay [1]; 64.2% in assay [2]; 75.1% in assay [3]; 95.8% in assay [4]; 37.8% in assay [5]; 82.4% in assay [6]. Besides, the growth in assay [7] is 79.7%; in assay [8], 82.5%.
Take `O=C(NC(=S)Nc1ccc(Cl)cc1)c1ccccc1`: the growth was 105% in assay [1]; 131% in assay [2]; 96.9% in assay [3]; 109% in assay [4]; 59.2% in assay [5]; 92.5% in assay [6]. In addition, the growth in assay [7] is 106%; in assay [8], 124%.
On to `Cc1cn(C2CC(F)C(CO)O2)c(=O)[nH]c1=O` (configuration not stated), for which the growth is 98% in assay [1]; 80.7% in assay [2]; 78.2% in assay [3]; 115% in assay [4]; 113% in assay [5]; 95.6% in assay [6]. The growth is 100% in assay [7] and 99.1% in assay [8].
Consider `C=CC(=O)Nc1cccc(Nc2nc(Nc3ccc(OCCOC(F)F)cc3)ncc2F)c1`, for which the growth in assay [1] is 32.8%; in assay [2], 24.5%; in assay [3], 9.37% (active); in assay [4], 19%; in assay [5], 23.9%; in assay [6], 36%. Further, the growth in assay [7] is 35.8%; in assay [8], 37.4%.
On to `CCc1ccc(C2=C/C(=C/c3ccc(Cl)cc3)C(=O)N2CCc2ccc(S(N)(=O)=O)cc2)cc1`, for which the growth was 0.105% (active) in assay [1]; 38% in assay [2]; 36.7% in assay [3]; 25.2% in assay [4]; 6.29% (active) in assay [5]; 13.6% in assay [6]. The results for the growth in assay [7] and in assay [8] were 24.8% and 18.8%, respectively.
For the molecule `COc1cc(NC(=O)C#Cc2ccccc2)c(OC)cc1Cl`, the growth in assay [1] is 71.1%; in assay [2], 51.3%; in assay [3], 59.3%; in assay [4], 23.9%; in assay [5], 22.6%; in assay [6] it was 21.9%. Moreover, the growth is 90.9% in assay [7] and 49.7% in assay [8].
In the case of `CN1CCN(Cn2nc(-c3cc(F)c(Cl)cc3Cl)n(/N=C/c3ccc(N(C)C)cc3)c2=S)CC1`, the growth in assay [1] was 93.7%; in assay [2] it was 67.1%; in assay [3], -7.65% (active); in assay [4], 70.5%; in assay [5], 112%; in assay [6] it was 82.1%. Also, the figures for the growth in assay [7] and in assay [8] were 98% and 88.8%, respectively.
Consider `CCOc1ccc(NC2=C(Cl)C(=O)c3ccccc3C2=O)cc1`, for which the growth in assay [1] was 66.7%; in assay [2], 77.6%; in assay [3], 67.1%; in assay [4] it was -51.3% (active); in assay [5], 46.1%; in assay [6] it was 80.6%. In addition, the growth in assay [7] is 57.7%; in assay [8], 72.9%.
Regarding `O=C(Nc1ccccc1F)Nc1ccccc1Cl`, the growth in assay [1] is 72.5%; in assay [2], 85.7%; in assay [3] it was 97.4%; in assay [4] it was 96.2%; in assay [5], 90.5%; in assay [6], 101%. Further, the growth in assay [7] is 99.2%; in assay [8], 83.5%.
As to `Cc1cccc(CC(=O)c2ccccc2)n1`, the growth was 94.2% in assay [1]; 111% in assay [2]; 99% in assay [3]; 91.3% in assay [4]; 92% in assay [5]; 90.5% in assay [6]. Besides, the growth in assay [7] is 94.6%; in assay [8], 88.1%.
In the case of `S=c1ssnc1-c1ccccn1`, the growth was 27.1% in assay [1]; 49.5% in assay [2]; 36% in assay [3]; 5.79% (active) in assay [4]; 27.4% in assay [5]; 6.31% (active) in assay [6]. Moreover, the growth in assay [7] was 50.8%; in assay [8], 32.8%.
`COc1ccc(/C=N/C2=NNC(C)(c3ccccc3O)N2C(Cc2c[nH]c3ccccc23)C(=O)O)cc1` (configuration not stated): the growth in assay [1] was 12.9%; in assay [2], 21.6%; in assay [3] it was 3.69% (active); in assay [4], 17.2%; in assay [5], 13.1%; in assay [6], 10.8%. Moreover, the growth was 47.7% in assay [7] and 13.1% in assay [8].
`C#C[C@@]1(O)[C@@H](CO)O[C@@H](n2cc(C(F)(F)F)c3c(N)ncnc32)[C@@H]1O`: the growth in assay [1] was -19.3% (active); in assay [2], -12.1% (active); in assay [3], 14.7%; in assay [4] it was 4.55% (active); in assay [6], 4.15% (active); in assay [7], 3.76% (active). In assay [8], the growth is 6.52% (active).
